Screening data from PubChem.
Compounds with a hit are over-represented: about 2.4% of the library has one in this group of screens.
AmpC nodet inh: Promiscuous and Specific Inhibitors of AmpC Beta-Lactamase (assay without detergent); AmpC nitrocefin hydrolysis, absorbance 480 nm, no detergent; Potency, µM (titrated, usually from 28.7 µM); 71,000 tested, 1.8% active; AID 585, 2007
Target sequence (P00811 whole entry, looked up): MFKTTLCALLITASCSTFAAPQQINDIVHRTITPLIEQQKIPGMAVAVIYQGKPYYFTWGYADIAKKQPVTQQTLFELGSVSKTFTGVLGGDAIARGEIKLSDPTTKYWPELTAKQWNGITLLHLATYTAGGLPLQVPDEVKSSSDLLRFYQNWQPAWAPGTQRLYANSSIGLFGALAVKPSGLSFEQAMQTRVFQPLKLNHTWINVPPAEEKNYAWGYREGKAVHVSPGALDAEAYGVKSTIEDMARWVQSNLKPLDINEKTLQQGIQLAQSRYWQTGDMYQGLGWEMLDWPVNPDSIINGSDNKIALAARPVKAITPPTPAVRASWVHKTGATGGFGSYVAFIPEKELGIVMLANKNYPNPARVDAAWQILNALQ
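Enzyme, pH 7.0 phosphate. Compound titrations were pre-incubated with AmpC for 15 min at room temperature before nitrocefin (stock 800 uM) addition; product formation was recorded at 480 nm every 20 s for 4 min.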
LT uptake inh: qHTS Assay for Anthrax Lethal Toxin Internalization. Potency, µM (series often up to 40 µM), hits mostly inhibitors. 70,000 tested, 0.67% active. AID 912, 2007. Cells, anthrax lethal toxin internalization, FRET ratio (460/530); note: nearly all actives have a fitted effect of over 50% in size
AmpC det inh: Promiscuous and Specific Inhibitors of AmpC Beta-Lactamase (assay with detergent). Potency, µM (series often up to 28.7 µM). P00811. AID 584, 2007. purified AmpC, nitrocefin hydrolysis with detergent. 71,000 tested, 0.09% active; active = well fitted curve in the direction sought with a large enough effect; inconclusive = small, poorly fitted or top-dose-only effect
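E. coli AmpC (5.3 nM) in 20 mM phosphate pH 7.0 with 0.01% Triton X-100, preincubated 15 min RT with compound; nitrocefin (2 uL of 800 uM stock) hydrolysis followed by 480 nm absorbance every 20 s over 4 min.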
Prx2 Sm inh: Schistosoma Mansoni Peroxiredoxins (Prx2); Schistosoma mansoni peroxiredoxin 2 (Prx2); S. mansoni Prx2 activity coupled to TGR/GSH (TGR is thioredoxin glutathione reductase), NADPH fluorescence loss, qHTS; Potency, µM; 65,000 tested, 0.07% active
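Prx2 activity was followed as the loss of NADPH fluorescence (ex 365/em 450 nm), read every 30 sec for 8 min after H2O2 start. The enzyme mix (50 nM Prx2, 25 nM TGR, GSH, NADPH; pH 7.4 phosphate buffer) was incubated with compound for 15 min at room temperature first.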
Hits are given with their value; [ ] = remark or other dose. Unless noted, calls come from the whole dose curve.

Results for O=C(Nc1ccc2c(c1)OCCO2)C1CCCN(S(=O)(=O)c2cccnc2)C1 (stereo not drawn) ?
AmpC nodet inh: 3.98µM[single pt active]; LT uptake inh: inconclusive; AmpC det inh: inactive; Prx2 Sm inh: inactive

Results for CN(CCNC(=O)c1cc2c(=O)n(C)c3ccccc3c2n1C)Cc1ccccc1 ?
AmpC nodet inh: inactive; LT uptake inh: 3.16µM; AmpC det inh: inactive; Prx2 Sm inh: inactive

Results for BrCC(Br)C1CCC(Br)C(Br)C1 (stereo not drawn) ?
AmpC nodet inh: inactive; LT uptake inh: 15.8µM; AmpC det inh: inactive

How did CN(C)CCCn1cc(C2=C(c3c[nH]c4ccccc34)C(=O)NC2=O)c2ccccc21 do in these assays?
AmpC nodet inh: inactive; LT uptake inh: 0.398µM; AmpC det inh: inactive; Prx2 Sm inh: inactive

Results for C[C@@H]1O[C@@H](O[C@H]2C[C@@H](O)[C@]3(CO)[C@@H]4[C@@H](O)C[C@]5(C)[C@H]([C@@H]6COC(=O)C6)CC[C@@]5(O)[C@H]4CC[C@@]3(O)C2)[C@H](O)[C@H](O)[C@@H]1O ?
AmpC nodet inh: inactive; LT uptake inh: inconclusive; AmpC det inh: inactive; Prx2 Sm inh: inactive

Results for COc1ccccc1-c1nnc2sc(COc3ccc(Cl)cc3Cl)nn12 ?
AmpC nodet inh: inactive; LT uptake inh: 10µM; AmpC det inh: inactive; Prx2 Sm inh: inactive

What do the screens show for `Nc1nccc(Nc2ccc(S(N)(=O)=O)cc2)n1`?
AmpC nodet inh: inactive[5.75 µM]; LT uptake inh: inactive[8 µM]; AmpC det inh: inactive[5.75 µM]; Prx2 Sm inh: inactive

Results for Cc1ccc(Cn2ccc(NC(=O)c3cc(-c4ccc(F)cc4)on3)n2)cc1 ?
AmpC nodet inh: 7.94µM; LT uptake inh: inactive; AmpC det inh: inactive; Prx2 Sm inh: inactive

How did O=C(NCCC1=CCCCC1)C1CCCN(S(=O)(=O)c2cccnc2)C1 (stereo not drawn) do in these assays?
AmpC nodet inh: 2.51µM[single pt active]; LT uptake inh: inactive; AmpC det inh: inactive; Prx2 Sm inh: inactive

How did CCOC(=O)CN1C(=O)c2ccccc2C1=O do in these assays?
AmpC nodet inh: inactive; LT uptake inh: inactive; AmpC det inh: inactive; Prx2 Sm inh: inactive

Results for CCCCC(c1nnnn1Cc1ccco1)N1CCN(c2nc3ccccc3s2)CC1 (stereo not drawn) ?
AmpC nodet inh: inactive; LT uptake inh: 10µM; AmpC det inh: inactive; Prx2 Sm inh: inactive

How did Cc1ccc2oc(=O)c3cc(C(=O)N4CCN(C(=O)c5ccco5)CC4)sc3c2c1 do in these assays?
AmpC nodet inh: inactive; LT uptake inh: inactive; AmpC det inh: inactive; Prx2 Sm inh: inactive

How did CCOC(=O)C(C(C)=O)c1c(Br)c(O)c(O)c2c(C(=O)c3ccc(C)cc3)coc12 (stereo not drawn) do in these assays?
AmpC nodet inh: 6.3µM; LT uptake inh: inconclusive; AmpC det inh: inactive; Prx2 Sm inh: inactive

How did COCCn1cc(C(=O)NCc2cccs2)c2c3ccccc3n(C)c2c1=O do in these assays?
AmpC nodet inh: inactive; LT uptake inh: inactive; AmpC det inh: inactive; Prx2 Sm inh: inactive

Results for Cc1ccc(C)c(S(=O)(=O)Nc2ccccc2C(=O)Nc2cc(C)on2)c1 ?
AmpC nodet inh: 6.3µM; LT uptake inh: inconclusive; AmpC det inh: inactive; Prx2 Sm inh: inactive

Results for COc1cccc(NC(=O)n2nc(N)cc2-c2ccc(Cl)cc2)c1 ?
AmpC nodet inh: 3.98µM[single pt active]; LT uptake inh: inconclusive; AmpC det inh: inactive; Prx2 Sm inh: inactive

What do the screens show for `COc1ccccc1OCc1nnc(SCC(=O)c2cc(Cl)ccc2OC)o1`?
AmpC nodet inh: inactive; LT uptake inh: 13µM; AmpC det inh: inactive; Prx2 Sm inh: inactive

What do the screens show for `CCCCn1c(NCCO)nc2ccccc21`?
AmpC nodet inh: 3.16µM[single pt active]; LT uptake inh: inactive; AmpC det inh: inactive; Prx2 Sm inh: inactive

Results for C[C@@]12CC[C@H]3[C@@H](CCC4=C(O)C(=O)CC[C@]43C)[C@H]1CCC2=O ?
AmpC nodet inh: inactive; LT uptake inh: inactive; AmpC det inh: inactive; Prx2 Sm inh: inactive

What do the screens show for `Cc1ccc(Cn2ccc(NC(=O)c3cc(CC(C)C)on3)n2)cc1`?
AmpC nodet inh: 3.98µM[single pt active]; LT uptake inh: inconclusive; AmpC det inh: inactive; Prx2 Sm inh: inactive

How did CC(=O)c1cc(C)oc1C do in these assays?
AmpC nodet inh: inactive; LT uptake inh: inactive; AmpC det inh: inactive

Results for N#CCSc1nc2ccccc2c(=O)n1CCC(=O)NCCc1ccccc1 ?
AmpC nodet inh: 15.8µM[single pt active]; LT uptake inh: inactive; AmpC det inh: inactive; Prx2 Sm inh: inactive

Results for CCn1c2ccccc2c2nnc(SCN3C(=O)c4ccccc4C3=O)nc21 ?
AmpC nodet inh: inactive; LT uptake inh: inactive; AmpC det inh: inactive

Results for COc1ccc(OC)c(NC(=O)c2nnn(Cc3ccc(Br)cc3F)c2N)c1 ?
AmpC nodet inh: 3.2µM[single pt active]; LT uptake inh: inconclusive; AmpC det inh: inactive; Prx2 Sm inh: inconclusive

Results for C[Si](C)(c1ccc(C(=O)O)cc1)c1ccc(C(=O)O)cc1 ?
AmpC nodet inh: inactive[5.75 µM]; LT uptake inh: inactive[8 µM]; AmpC det inh: inactive[5.75 µM]; Prx2 Sm inh: inactive

How did O=C(Nc1ccccc1)N1CC[C@@]2(CCCN(C(=O)c3cc(C(F)(F)F)cc(C(F)(F)F)c3)C2)C1 do in these assays?
AmpC nodet inh: inactive; LT uptake inh: inactive; AmpC det inh: inactive; Prx2 Sm inh: inactive

How did CC(Oc1ccc(Cl)cc1Cl)C(=O)Nc1ccncc1 (stereo not drawn) do in these assays?
AmpC nodet inh: inactive; LT uptake inh: 7.94µM; AmpC det inh: inactive; Prx2 Sm inh: inactive

How did CCC[C@@H]1C[C@@]1(CCC)C(NC(=O)c1ccccc1)c1cccc(Cl)c1 (stereo partly drawn) do in these assays?
AmpC nodet inh: inactive; LT uptake inh: inconclusive; AmpC det inh: inactive; Prx2 Sm inh: inactive

What do the screens show for `COc1ccccc1N1CCN(c2cc(=O)n(-c3ccc(Cl)cc3)c(=O)[nH]2)CC1`?
AmpC nodet inh: inactive; LT uptake inh: inactive; AmpC det inh: inactive; Prx2 Sm inh: inactive

How did C=CCn1c(SCn2nnc3ccccc3c2=O)nc2scc(-c3cccs3)c2c1=O do in these assays?
AmpC nodet inh: inactive; LT uptake inh: inactive; AmpC det inh: inactive; Prx2 Sm inh: inactive

What do the screens show for `CCOC(=O)Nc1ccc2c(c1)N(C(=O)OCCN(C)C)c1ccccc1CC2`?
AmpC nodet inh: 3.98µM[single pt active]; LT uptake inh: inactive; AmpC det inh: inactive; Prx2 Sm inh: inactive

How did COc1ccc(OC)c(NC(=O)C2COc3ccccc3O2)c1 (stereo not drawn) do in these assays?
AmpC nodet inh: inactive; LT uptake inh: 13µM; AmpC det inh: inactive

Results for CCC/C=C(\CCC)C(NC(=O)c1ccc(C(F)(F)F)cc1)c1ccccc1 (stereo not drawn) ?
AmpC nodet inh: 20µM[single pt active]; LT uptake inh: inactive; AmpC det inh: inactive; Prx2 Sm inh: inactive

How did O=C(Nc1ccc(F)cc1F)c1cc(-c2ccco2)on1 do in these assays?
AmpC nodet inh: inactive; LT uptake inh: inactive; AmpC det inh: inactive; Prx2 Sm inh: inactive

What do the screens show for `NC(=O)c1ccsc1NC(=O)c1nc(-c2ccccc2)n(-c2ccccc2)n1`?
AmpC nodet inh: inactive; LT uptake inh: 10µM; AmpC det inh: inactive; Prx2 Sm inh: inconclusive

Results for O=c1[nH]ncc2ccccc12 ?
AmpC nodet inh: inactive; LT uptake inh: inconclusive; AmpC det inh: inactive

Results for Brc1ccccc1-c1nnc(CSc2nncn2-c2ccccc2)o1 ?
AmpC nodet inh: inactive; LT uptake inh: inactive; AmpC det inh: inactive; Prx2 Sm inh: inactive
